# Values joined by “and” are separate entries in the source; they are usually repeats but may differ in a detail not shown here. Identical values can stand only once. Out of some 5,500 compounds screened, about 2,000 (36%) were called active. About 18% were inconclusive and are not listed. This is one part of the list. A number with no mark means an inactive call. Cut-off read from the data, not from the text of the source: active = normalized growth mostly below about 0.91 (no sharp cut-off); inconclusive = no clear call, values can overlap the other calls; inactive = mostly above about 0.92.
# Test: chemical genetic growth profiling, strain panel (AID 1159580);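 note: tested at 20 µM; growth read once vehicle control cultures reached saturation at 30 °C; 1 = growth at the plate median or of vehicle wells; lower values mean less growth of the strain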
# Settings: S. cerevisiae deletion strains, growth OD
smiles,measurement,setting,value
CCCC(C(=O)OCCN(CC)CC)(c1ccccc1)c1ccccc1,normalized growth,"locus YAL013W, strain DEP1, hits give low values",0.991
same,normalized growth,"locus YAL021C, strain ccr4, hits give low values",0.981
same,normalized growth,"locus YAL026C, strain drs2, hits give low values",1.01
same,normalized growth,"locus YAL030W, strain snc1, hits give low values",0.985
same,normalized growth,"locus YAL040C, strain CLN3, hits give low values",1.03
same,normalized growth,"locus YBR009C, strain hhf1, hits give low values",1
same,normalized growth,"locus YBR021W, strain FUR4, hits give low values",0.92
same,normalized growth,"locus YBR023C, strain chs3, hits give low values",1
same,normalized growth,"locus YBR171W, strain sec66, hits give low values",0.998
same,normalized growth,"locus YBR229C, strain ROT2, hits give low values",1.01
same,normalized growth,"locus YBR231C, strain swc5, hits give low values",0.992
same,normalized growth,"locus YBR279W, strain paf1, hits give low values",0.995
same,normalized growth,"locus YCL011C, strain gbp2, hits give low values",1.01
same,normalized growth,"locus YCL016C, strain dcc1, hits give low values",0.995
same,normalized growth,"locus YCL029C, strain bik1, hits give low values",1
same,normalized growth,"locus YCL061C, strain MRC1 (second series), hits give low values",0.993
same,normalized growth,"locus YCL069W, strain vba3, hits give low values",1.01
same,normalized growth,"locus YCR088W, strain abp1, hits give low values",1
same,normalized growth,"locus YDL005C, strain med2, hits give low values",1
same,normalized growth,"locus YDL035C, strain GPR1, hits give low values",0.99
same,normalized growth,"locus YDL040C, strain nat1, hits give low values",1.01
same,normalized growth,"locus YDL074C, strain BRE1, hits give low values",0.997
same,normalized growth,"locus YDL101C, strain DUN1, hits give low values",1
same,normalized growth,"locus YDL134C, strain PPH21, hits give low values",0.979
same,normalized growth,"locus YDL185W, strain tfp1, hits give low values",0.994
same,normalized growth,"locus YDL192W, strain arf1, hits give low values",0.994
same,normalized growth,"locus YDR001C, strain nth1, hits give low values",1.01
same,normalized growth,"locus YDR069C, strain doa4, hits give low values",0.99
same,normalized growth,"locus YDR101C, strain arx1, hits give low values",0.986
same,normalized growth,"locus YDR137W, strain rgp1, hits give low values",1.18 [resistant] (active)
same,normalized growth,"locus YDR150W, strain NUM1, hits give low values",1
same,normalized growth,"locus YDR159W, strain sac3, hits give low values",1
same,normalized growth,"locus YDR162C, strain NBP2, hits give low values",0.997
same,normalized growth,"locus YDR195W, strain ref2",0.909
same,normalized growth,"locus YDR297W, strain sur2, hits give low values",1
same,normalized growth,"locus YDR318W, strain mcm21, hits give low values",0.993
same,normalized growth,"locus YDR334W, strain swr1, hits give low values",1.03
same,normalized growth,"locus YDR335W, strain msn5, hits give low values",1
same,normalized growth,"locus YDR363W, strain ESC2, hits give low values",1
same,normalized growth,"locus YDR388W, hits give low values",0.982
same,normalized growth,"locus YDR392W, strain spt3, hits give low values",0.962
same,normalized growth,"locus YDR502C, strain sam2, hits give low values",0.995
same,normalized growth,"locus YEL003W, strain gim4, hits give low values",0.999
same,normalized growth,"locus YEL037C, strain rad23, hits give low values",1
same,normalized growth,"locus YEL061C, strain CIN8 (second series), hits give low values",1.01
same,normalized growth,"locus YEL061C, strain CIN8, hits give low values",1
same,normalized growth,"locus YER002W, strain NOP16, hits give low values",1.02
same,normalized growth,"locus YER015W, strain faa2, hits give low values",1.01
same,normalized growth,"locus YER016W, strain bim1, hits give low values",0.987
same,normalized growth,"locus YER110C, hits give low values",0.999
same,normalized growth,"locus YER111C, strain swi4, hits give low values",1
same,normalized growth,"locus YER155C, strain BEM2 (second series), hits give low values",0.946
same,normalized growth,"locus YER155C, strain BEM2, hits give low values",1.01
same,normalized growth,"locus YER167W, strain BCK2, hits give low values",0.994
same,normalized growth,"locus YFR010W, strain ubp6, hits give low values",0.994
same,normalized growth,"locus YGL078C, strain dbp3, hits give low values",1.01
same,normalized growth,"locus YGL086W, strain mad1, hits give low values",0.988
same,normalized growth,"locus YGL167C, strain pmr1, hits give low values",0.999
same,normalized growth,"locus YGL173C, strain kem1, hits give low values",0.99
same,normalized growth,"locus YGL227W, strain vid30, hits give low values",1.01
same,normalized growth,"locus YGL240W, strain doc1, hits give low values",0.99
same,normalized growth,"locus YGL248W, strain PDE1, hits give low values",1.02
same,normalized growth,"locus YGL253W, strain hxk2, hits give low values",1.01
same,normalized growth,"locus YGR078C, strain PAC10, hits give low values",0.992
same,normalized growth,"locus YGR135W, strain pre9, hits give low values",0.958
same,normalized growth,"locus YGR229C, strain SMI1, hits give low values",0.976
same,normalized growth,"locus YGR252W, strain gcn5, hits give low values",0.877
same,normalized growth,"locus YHR013C, strain ard1, hits give low values",0.975
same,normalized growth,"locus YHR027C, strain rpn1, hits give low values",1
same,normalized growth,"locus YHR030C, strain SLT2, hits give low values",1 and 0.999
same,normalized growth,"locus YHR079C, strain IRE1 (second series), hits give low values",1.01
same,normalized growth,"locus YHR079C, strain IRE1, hits give low values",0.987
same,normalized growth,"locus YHR094C, strain hxt1, hits give low values",0.987
same,normalized growth,"locus YHR129C, strain ARP1, hits give low values",1.01
same,normalized growth,"locus YHR142W, strain chs7, hits give low values",1
same,normalized growth,"locus YHR200W, strain rpn10, hits give low values",0.993
same,normalized growth,"locus YIL066C, strain RNR3, hits give low values",0.987
same,normalized growth,"locus YIL073C, strain SPO22, hits give low values",1.01
same,normalized growth,"locus YIL125W, strain kgd1, hits give low values",0.996
same,normalized growth,"locus YIR030C, strain dcg1, hits give low values",0.989
same,normalized growth,"locus YJL092W, strain hpr5, hits give low values",1
same,normalized growth,"locus YJL095W, strain BCK1 (second series), hits give low values",0.994
same,normalized growth,"locus YJL095W, strain BCK1, hits give low values",0.996 and 0.988
same,normalized growth,"locus YJL115W, strain asf1, hits give low values",0.979
same,normalized growth,"locus YJL129C, strain trk1, hits give low values",1.01
same,normalized growth,"locus YJL134W, strain LCB3, hits give low values",1.01
same,normalized growth,"locus YJL154C, strain vps35, hits give low values",1.01
same,normalized growth,"locus YJL164C, strain tpk1, hits give low values",1
same,normalized growth,"locus YJL166W, strain qcr8, hits give low values",0.997
same,normalized growth,"locus YJL168C, strain set2, hits give low values",0.992
same,normalized growth,"locus YJL187C, strain SWE1 (second series), hits give low values",1.01
same,normalized growth,"locus YJL187C, strain SWE1, hits give low values",0.993
same,normalized growth,"locus YJR043C, strain POL32, hits give low values",1
same,normalized growth,"locus YJR066W, strain TOR1, hits give low values",0.954

# Source: PubChem BioAssay AID1159580 (chemical genetic matrix, 2015)
